# The entries come from a sample that favours hits as a whole.
# p53 reactivator – qHTS assay for re-activators of p53 using a Luc reporter; H1299 p53-A138V BP100-luciferase reporter, luminescence, 24 h; Potency, µM (titrated, usually from 92.2 µM), for the others: at the highest dose activity change, positive = activation, actives largely listed as activators; 0.063% of 320,000 active; AID 504706, 2011; also: % of control where 0% means no effect; nearly all actives have a fitted effect of over 45% in size
#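 p53-null H1299 cells stably carrying temperature-sensitive p53-A138V and a BP100-luciferase reporter were pinned with compounds (4-point, 1:5 series) and held 24 hrs at 37 deg C. Luminescence was read 10 min after detection reagent.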
# a7 integrin act – qHTS for Activators of Integrin-Mediated Alleviation for Muscular Dystrophy; alpha7betagal myoblasts, beta-gal FDG fluorescence, 48 h; Potency, µM (series often up to 38.3 µM), inactives show top-dose activation, actives largely listed as activators; 0.064% of 350,000 active; AID 624291, 2012;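 also: 100% = response of the positive control SU9516; nearly all actives have a fitted effect of over 60% in size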
#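 alpha7betagal+/- myoblasts (passage 13, 250/well) treated 48 h at 37C with compounds at 1:260 dilution of DMSO stock. Lysed, then beta-galactosidase activity read as FDG fluorescence (ex 480/em 540) after 30 min, with pre-read for autofluorescence.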
# Eya2 inh – qHTS Assay for Inhibitors of the Phosphatase Activity of Eya2. Protein phosphatase EYA2 (Homo sapiens), O00167. recombinant Eya2, OMFP fluorescence dephosphorylation (OMFP is methylfluorescein phosphate). 0.006% of 330,000 active. Potency, µM (titrated, usually from 76.9 µM), without a hit: at the highest dose activity, negative = inhibition, hits mostly inhibitors; also: % is scaled to controls: 0 for no effect and ±100 for the full control effect
#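 Eya2 protein (added as 0.2 uM solution) was preincubated with compound for 10 min at ambient temperature in 50 mM HEPES pH 7.5, 50 mM NaCl, 5 uM MgCl2, 0.05% BSA, 1 mM DTT. OMFP (added at 50 uM) then reacted 10 min; fluorescence read at 485/525 nm.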
# USP2a block – qHTS Assay for Inhibitors of Ubiquitin-specific Protease USP2a Using CHOP2 as the Reporter; Potency, µM (doses to about 38.3 µM), for the others: at the highest dose activity change, negative = inhibition, usual class: inhibitors; AID 463254, 2010; Ubiquitin carboxyl-terminal hydrolase 2 (Homo sapiens), O75604; USP2 core, Ub-CHOP2 coupled fluorogenic reporter, 485/531; 0.01% of 330,000 active;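 also: plate controls were DMSO wells for no effect and full inhibition by NEM control for full effect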
# Target sequence (O75604 whole entry, looked up): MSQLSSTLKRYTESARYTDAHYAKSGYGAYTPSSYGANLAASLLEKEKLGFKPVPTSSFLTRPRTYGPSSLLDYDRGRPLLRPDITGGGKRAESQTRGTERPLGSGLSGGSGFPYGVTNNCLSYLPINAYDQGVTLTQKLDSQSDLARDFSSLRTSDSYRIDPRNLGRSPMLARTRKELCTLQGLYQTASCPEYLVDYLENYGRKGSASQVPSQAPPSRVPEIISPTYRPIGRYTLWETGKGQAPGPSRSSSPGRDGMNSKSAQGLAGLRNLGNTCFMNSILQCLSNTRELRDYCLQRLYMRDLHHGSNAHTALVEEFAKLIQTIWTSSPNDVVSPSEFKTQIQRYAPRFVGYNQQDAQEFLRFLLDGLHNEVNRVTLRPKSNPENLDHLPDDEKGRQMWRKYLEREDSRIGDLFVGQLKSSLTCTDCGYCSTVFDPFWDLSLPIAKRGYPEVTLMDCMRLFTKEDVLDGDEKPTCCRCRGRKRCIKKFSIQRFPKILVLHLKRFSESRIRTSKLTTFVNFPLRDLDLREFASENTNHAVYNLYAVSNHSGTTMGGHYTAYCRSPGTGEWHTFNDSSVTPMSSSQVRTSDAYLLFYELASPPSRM
#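 USP2 core (10nM final) preincubated 30min RT with compound in 20mM Tris-HCl pH 8.0, 2mM CaCl2, 2mM beta-mercaptoethanol, 0.05% CHAPS; 25nM Ub-CHOP2 plus 25nM reporter substrate added, fluorescence (Ex485/Em531) read after 60min.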
# Mm-Cpn inhibitor – Inhibitors of TCP-1 ring complex (TRiC) of Methanococcus maripaludis (MmCpn): qHTS; Potency, µM (titrated, usually from 76.9 µM), for the others: top-dose activity, negative = inhibition, usual class: inhibitors; 0.031% of 330,000 active; Chaperonin Mm-Cpn (Methanococcus maripaludis); purified Mm-Cpn ATPase, ADP Transcreener TR-FRET; also: % is scaled to controls: 0 for no effect and ±100 for the full control effect; nearly all actives have a fitted effect of over 80% in size
#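 Eu-cryptate anti-ADP/ADP-d2 competition gives a ratio inversely related to ADP. Enzyme at 25 nM was pre-exposed to compound for 10 min, then given 10 uM ATP for 30 min, 37°C throughout.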
# ClpP mod – qHTS Assay for Activators of ClpP | purified B. subtilis ClpP, FRET peptide cleavage, 20 min | 1.9% of 340,000 active | Potency, µM (doses to about 57.5 µM), inactives show at the top dose activity change, negative = active | ATP-dependent Clp protease proteolytic subunit (Bacillus subtilis (strain 168)), P80244 | AID 651965, 2013; active = well fitted falling curve with a large enough effect; inconclusive = small, poorly fitted or top-dose-only effect; inactive = no such curve, though single readings can be large or run the other way; also: the source files actives as falling curves though it sought activators and does not explain the sign; nearly all actives have a fitted effect of over 65% in size
#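 ClpP 10 microg/mL final, pH 8 Tris/KCl buffer with BSA, glycerol, Tween-20; compound pinned in; FRET-FV substrate; RT 20 min; Ex320/Em430; ΔFRET vs ADEP 5.8 microM, DMSO, no enzyme.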
# * hit, by the source's call; ? = inconclusive; / = no result given; [ ] = remark or other dose. Unless noted, calls follow the shape of the dose curve; as a rule, active = well fitted curve in the direction sought with a large enough effect; inconclusive = small, poorly fitted or top-dose-only effect, or another doubt; inactive = no such curve, though single readings can be large; an effect the other way counts as inactive or inconclusive. Potency is read from the fitted curve at half-maximal effect.
SMILES,p53 reactivator,a7 integrin act,Eya2 inh,USP2a block,Mm-Cpn inhibitor,ClpP mod
COCCn1ccc2c(OCC(=O)NCc3ccc(C)cc3)cccc2c1=O,-2%,-6%,12%,1%,1%,28µM*
COc1ccccc1N=c1oc2cc(O)ccc2cc1C(N)=O,?,-8%,-4%,0%,-4%,-1%
CSc1ccc(S(=O)(=O)N2CCC(C(=O)NCCCn3ccnc3)CC2)cc1,12%,-5%,-10%,4%,-3%,2%
COc1ccc(C(c2nnnn2C(C)(C)C)N2CCN(c3nc4ccccc4s3)CC2)cc1 (centres undefined),?,-23%,-3%,-7%,1%,25µM*
Cc1ccc(/C=C/c2ccc(=O)n(Cc3ccc(Cl)cc3Cl)n2)cc1,5%,8%,-8%,1%,1%,3.2µM*
COc1ccc(CCn2c(=N)c(C(=O)NCc3ccco3)cc3c(=O)n4ccccc4nc32)cc1OC,/,-22%,/,/,/,1%
O=C(CSC1=NCCS1)N1CCOCC1,?,0%,-12%,-2%,-10%,-1%
CCOc1cccc2sc(=NC(=O)CCS(=O)(=O)c3ccc(F)cc3)n(C)c12,-8%,-28%,7%,0%,0%,?
Cc1ccc2nc(-c3cccs3)c(Nc3c(C)cccc3C)n2c1,/,/,/,/,/,28µM*
O=c1c2ccccc2sc2nc(CCl)nn12,/,6%,/,/,/,16µM*
CC(=O)Nc1cc2nn(-c3ccccc3)nc2cc1Cl,?,11%,-2%,1%,0%,20µM*
COc1ccc2[nH]c(=O)c(CN(Cc3ccco3)C(=O)c3ccccc3)cc2c1,-5%,13%,-4%,-7%,3%,?
Cc1nn2c(C)c(C(=O)NCC(C)c3ccccc3)cnc2c1-c1ccccc1 (centres undefined),/,/,/,/,/,-2%
CC(=O)Nc1ccc(NC(=O)c2cc(=O)c3cc(C)cc(C)c3o2)cc1,-1%,11µM*,-9%,-1%,-1%,-2%
N=c1c(C(=O)NCc2ccco2)cc2c(=O)n3ccccc3nc2n1CC1CCCO1 (centres undefined),/,-21%,/,/,/,28µM*
COc1cc(Cl)c(C)cc1NC(=O)c1cc2c(s1)-c1c(C)cccc1OC2,/,/,/,/,/,-10%
O=C(Cc1cccc(NC(=O)C2CCCN(C(=O)C3CC3)C2)c1)Nc1ccc(C(=O)N2CCCCC2)cc1 (centres undefined),/,0%,/,/,/,1%
O=C(Nc1ccc2c(c1)CCCN2C(=O)c1cccs1)c1cccc(C(F)(F)F)c1,/,/,/,/,/,2%
CCN1CCN(CCCNC(=O)c2cn(CCOC)c(=O)c3c2c2ccccc2n3C)CC1,-8%,28%[7.66 µM],-7%,0%,1%,3.2µM*
Cc1ccc(S(=O)(=O)N2CCN(c3nc(-c4cnccn4)nc4ccccc34)CC2)cc1,/,/,/,/,/,-3%
CCOC(=O)c1c(NC(=O)c2cccc(N3C(=O)CCC3=O)c2)sc(C)c1C,-6%,15%,-2%,0%,-5%,-9%
Cc1ccc(CSc2nc3cccnc3n2Cc2ccc(C(=O)NCCc3cccs3)cc2)cc1,/,/,/,/,/,4%
Cc1ccc(-c2nc3ccccc3n2C)o1,10%,0%,26%,2%,1%,16µM*
O=C(COc1ccc2ccc(=O)oc2c1)Nc1cccc(S(=O)(=O)N2CCCCC2)c1,-5%,-1%,21%,4%,-6%,35µM*
CCOC(=O)Cc1cc(-c2ccc(F)cc2)nc2ccc3ccccc3c12,1%,7%,9%,4%,0%,22µM*
SMILES,p53 reactivator,a7 integrin act,Eya2 inh,USP2a block,Mm-Cpn inhibitor,ClpP mod
c1ccc(CCNc2ncnc3c2cnn3-c2ccccc2)cc1,?,5%,-4%,-4%,-3%,-21%
COc1ccc2c(C(=O)NCCCCO)c(-c3ccc(S(C)(=O)=O)cc3)sc2c1,-2%,18%,9%,0%,-15%,4%
CC(=O)c1ccc(NC(=O)CCc2c(C)nc3c(c(C)nn3-c3ccc(C)cc3)c2C)cc1,/,/,/,/,/,14µM*
Cc1cccc(-n2nnc(-c3nc(-c4ccccc4)no3)c2N)c1C,/,/,/,/,/,-8%
CCc1ccc2oc(C(=O)NCc3ccncc3)c(C)c2c1,?,-23%[7.66 µM],1%,2%,-1%,28µM*
COC(=O)c1cc2oc3ccccc3c2n1Cc1nc(-c2cccc(Cl)c2)oc1C,/,/,/,/,/,2%
CC(C)(CO)NC(=O)C12CC3CC(CC(Br)(C3)C1)C2,2%,12%,2%,-1%,2%,20µM*
COc1cc(Cn2c(N)c(C#N)c3nc4ccccc4nc32)cc(OC)c1,-10%,-12%,-22%,-5%,-9%,32µM*
O=C(CCn1c(=O)c2sccc2n(Cc2cc(=O)n3ccccc3n2)c1=O)NCc1ccco1,-2%,-11%,4%,1%,0%,28µM*
COc1cc(N(C)C)c(OC)cc1C=O,/,/,/,/,/,-8%
C(=N\N(c1ccccc1)c1ccccc1)/c1ccc2c(c1)OCO2,0%,29%,5%,-1%,-3%,-13%
O=C(NCCN1CCN(c2cccc(Cl)c2)CC1)C1COc2ccccc2C1 (centres undefined),/,/,/,/,/,-1%
CCCCS(=O)c1c(O)c2ccccc2[nH]c1=O (centres undefined),16%,4%,1%,1%,2%,-3%
CCCNc1nc(-c2ccccc2)c(C(=O)OCC)cc1C#N,16%,1%,-12%,3%,0%,28µM*
CC(C(=O)N1CCCCC1)n1sc2ccccc2c1=O (centres undefined),11µM*,1%,1%,4%,0%,-1%
O=C(Nc1ccccc1N1CCCCC1)c1ncoc1-c1cccc(F)c1,-2%,-11%,1%,8%,-5%,-26%
O=C(NCc1cccnc1)C1CCC(c2ccc(Cl)cc2)CC1 (centres undefined),-4%,-18%,-9%,-1%,2%,28µM*

# Assay outcomes (PubChem)
